# Measurements taken from the supplement of paper PMC11417369.
# ± gives the standard deviation of the averaged measurements. Whole data set: some 25,000 sequences, median “ln(normalized median fluorescence intensity)” near 10, cut for the highest 2% near 12. This is one part of a sample in which the highest values are shown more often than they occur.
# Test system: PfAP2-G AP2 domain (GST-tagged)
# Experiment: gcPBM binding intensity (ln(normalized median fluorescence intensity)); higher = stronger DNA binding
# Summary of the method: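 Probes on an Agilent 4 × 180k array were primer-extended, double-stranded and 36 bp long, taken from intergenic genomic regions, with negative controls added. GST-tagged P. falciparum DNA-binding domains from E. coli, about 25 μg on average, were applied to the array for 1 h in 1× PBS containing 1% milk, 0.2 mg/ml BSA, 0.5% salmon testes DNA and 0.03% Triton X-100. Binding intensity, obtained after Alexa488 anti-GST antibody detection and a 488 nm scan, is the highest Masliner-normalised natural-log median intensity across replicate spots of either probe orientation.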
row,Sequence,gcPBM binding intensity (ln)
1,TTTTTCTTACATGAGTGTACACACTTTTTTTCAGAA [XGTACX_site138],11.7 ± 0.83
2,TGATAATAAGCATACACACACACACTAAAAAAAAAA [CACACA_site6478],10.3 ± 0.43
3,ATATTTATATATAGTAGTACTTTCAATAATTTAAAT [XGTACX_site7276],11.4 ± 0.84
4,AATTAACCGTGACACACACACATATAAATATAAATA [CACACA_site7790],10.3 ± 0.47
5,TAAGTATAAAAAAATAGTACAATTATGAAATATCGT [XGTACX_site2529],11.2 ± 0.71
6,ACTTGTAAGAAACACACACACACACCCATATATATA [CACACA_site796],10.2 ± 0.14
7,ATAATAAGAAAAAAAAAAAAAAAAAAAAAAAAAAAA [TGCATGCA_negctrl_site377],9.59 ± 0.58
8,AAATATAAAAGTATATGTACATATATATATATATAT [XGTACX_site7446],11.2 ± 0.64
9,AAAGAAGGGGGGGGAAAAAAAAATAAAAGAGGAAAA [XGTACX_negctrl_site92],11 ± 0.77
10,ATATAATATTACACAAGTACAAAAATTAATACTAAA [XGTACX_site482],11.1 ± 0.61
11,ATTATATTATATATATGTACATATATATATCATAAT [XGTACX_site1],11.1 ± 0.66
12,TATACACATATATAAACACACAAAAAAAAAAAAAAA [CACACA_site7041],9.78 ± 0.53
13,GCCATAAAGATATATACACACATAAAAAAAAGTTAT [CACACA_site6674],10.1 ± 0.16
14,AATTTTTTTTTATTGTGTACTTATTTTTTTATATTT [XGTACX_site917],11.7 ± 0.88
15,TAGGTGTTAAAAAATACACACACAAAAAAAAAAAAA [CACACA_site7927],9.93 ± 0.45
16,TTTTTTATTACTTTGTGTACTTACACAGAACCTTAT [XGTACX_site6038],11.5 ± 0.88
17,ATAAAAAAATAAATAACACACAAAATTACACGAAAA [CACACA_site3620],10.01 ± 0.049
18,TTATTATGCTGAGTACGTACTTATATAAGAATAGCA [XGTACX_site2955],11.8 ± 1
19,TTGGGCATAATGTCATGTACACAAATAATTCTTTAT [XGTACX_site861],11.5 ± 1
20,ATTTATATTACAAAAAGTACACACATAAATAAATAC [XGTACX_site1827],11.6 ± 0.92
21,CCAAAAAATATATGTAGTACTACATTATTAAATATG [XGTACX_site5128],11.6 ± 0.83
22,GTAATATTATATAGTTGTACTTTTTTTTTATTATAT [XGTACX_site483],11.5 ± 1
23,TTTTGTAATTTTGTATGTACACATTAAAGTAATATG [XGTACX_site2401],11.5 ± 0.91

row,Sequence,gcPBM binding intensity (ln)
1,AAATAAAGAAATATATGTACATATATATATATATAT [XGTACX_site5131],11.3 ± 0.43
2,GTTTATTTTTTCATTTGTACACATAAATAAATATAT [XGTACX_site7752],11.5 ± 0.75
3,ATACAATAAAGGTGTACACATATATGATGCAAGATG [CACACA_site5897],11.7 ± 0.93
4,ATATAAACATGTTTGTGTACGTAATATGAAAAATAA [XGTACX_site8157],11.7 ± 1
5,ATATATAATTTTTGCTGTACACAAAATATTAATTTA [XGTACX_site2057],11.5 ± 0.86
6,AGAATAAGAATTATTAGTACTTATAAATATTATATT [XGTACX_site7228],10.9 ± 0.58
7,GTATTCATGCTAAAGGTGCAATAATTTTTATAATAA [GTGCAC_site9603],10.2 ± 0.21
8,CAAAAAGGAATGTATGCACACAATTGATTTTAACTC [CACACA_site1468],10 ± 0.13
9,TATAATTTATAAGTAGTGCATTTCTTTTCATTTTTA,10.03 ± 0.057
10,ATATAATTACCATATGGTACACACATATATATATGT [XGTACX_site7393],11.3 ± 0.62
11,TTCTTTTTTATTTATACATGCAATAAAAAATTGATT [TGCATGCA_site730],9.925 ± 0.064
12,ATTATTTATTATTTCTGTACGTATAAAAATAACATT [XGTACX_site1671],11.7 ± 1.1
13,TTAATACCCAGACACACACACACAAAATAAAATACA [CACACA_site7968],10.2 ± 0.4
14,TTTGAAATAAAAAGGTGTACACTCGATTAATAAATA [XGTACX_site6943],11.8 ± 0.98
15,CTTCCTTAGGAATGTACACACATATAAAATATGTTG [CACACA_site6355],11.4 ± 0.84
16,TGAATATAACAAATATGTACTTAAAATTGTTATATT [XGTACX_site5679],11.1 ± 0.76
17,AGATAAAAAAAGTACACACACACATATATTTATATA [CACACA_site7437],11.8 ± 1.2
18,GTTTATGTATTATTATGTACGTATCATAATATATAT [XGTACX_site2385],11.5 ± 0.82
19,AAATTGTAGCACCAAGCATGCTAAAAGGACATATGA [TGCATGCA_site717],10.8 ± 0.34
20,CAAACCTATATACAAACATGCAATCCACATATTGGT [TGCATGCA_site756],9.99 ± 0.13
21,AAATTAAAATATAATACACACATAAAAAAAAAAAAA [CACACA_site4183],9.82 ± 0.38
22,TTGTTCTATATATATGCATGCACGTATGTTAAATTA [TGCATGCA_site659],10.3 ± 0.33
23,TATATATATTATATATGTACATATATTTTTTTTTTT [XGTACX_site127],11.2 ± 0.81

row,Sequence,gcPBM binding intensity (ln)
1,TTTTATGGAAAGTGTTGTACATATTTTTGTATATGT [XGTACX_site7356],11.4 ± 0.76
2,TTTATGGAATAATCACGTACACACAAGAAAAAAAAA [XGTACX_site985],11.4 ± 0.91
3,TATGGAATAATACGCGTACACACATATATATATTAA [CACACA_site132],11.6 ± 0.93
4,TTGTTTAAGTCACGAACACACATATATCATCAATTT [CACACA_site986],10.11 ± 0.071
5,CTTATTTAAGAGTATGAACACACATCATACACATAT [CACACA_site9205],10.3 ± 0.23
6,TAGTATTATTTTTTTTGTACATATAAATGTAAAATA [XGTACX_site5282],11 ± 0.71
7,ATATAAAAAAATTGCACACATAAATATATACATATA [CACACA_site1218],10.12 ± 0.064
8,AAATGTAATATAAATAGTACATATTAAATAAAATTA [XGTACX_site6917],11.1 ± 0.88
9,TAATATATTTATAAGTGTACACATTATATAAATCCC [XGTACX_site8875],11.7 ± 0.74
10,GTTACAGAGAATGTTGTGCACATATCAATAATATAT [GTGCAC_site9671],10.5 ± 0.28
11,CTTTAAAACCGGTACTGTACACATAGTATTATTATC [XGTACX_site2602],11.6 ± 0.8
12,CCCCCCCACGGACACACACACATACATACCACATAT [CACACA_site5303],11.7 ± 0.75
13,AAAAATTTATTTAAAAGTACATAAAATAAAGGTGGA [XGTACX_site7591],11.4 ± 0.69
14,AATAAAAAAAATTTCTGTACATATATTTATTATATA [XGTACX_site1883],11.1 ± 0.74
15,AAAAAAAAAAAAAGGTGTACATGCAAAATAAATTCT [XGTACX_site4592],11.6 ± 0.93
16,AAAACTATTAAATGTAGTACATAATTATTGAAATAA [XGTACX_site8716],11.6 ± 0.91
17,ATTTTTTTTTTTTTTTTGGGGGGGTATACTTTTAAA [CACACA_negctrl_site1020],11.9 ± 0.77
18,TTCTATATATATATAGACAAACGATAAAATAAAAAA [GTGCAC_negctrl_site142],10.1 ± 0.23
19,ATATAAATAAATATATGTACACACACAAATATATAC [XGTACX_site3950],11.4 ± 0.73
20,ATAAAATAATCTTATGCACACCAAAAATTTATATAA [CACACA_site8332],10.2 ± 0.12
21,AATAAATTAATAAGGTGTACATAAATAATTTATATA [XGTACX_site8278],11.5 ± 0.94
22,ATGCTTTTTTATAAAAGTACATAAAGTTTTTACACT [XGTACX_site7307],11.3 ± 0.81
23,ATATTAATTCTACATTGTACACATGAAAAAATATAA [XGTACX_site8759],11.4 ± 0.96

row,Sequence,gcPBM binding intensity (ln)
1,TTTAAATTTTTATATTGTACTTTATTTATTTATTTA [XGTACX_site869],11.2 ± 0.85
2,AACTGTAATTTTATACGTACATAAATAATATTATAT [XGTACX_site4277],11.7 ± 0.93
3,AAAAAAAAAAAAAACACACAGAAATATATATATATT [CACACA_site832],9.82 ± 0.33
4,ATATTTATATTTATGTGTACATATGAAATAATTATT [XGTACX_site7765],11.5 ± 0.72
5,TTTAAAAATTAATTCTGTACACATTTTTATTTTATT [XGTACX_site8],11.5 ± 0.8
6,AGATAAAATATATACACACACATAAATACGTACAAA [CACACA_site1086],11.8 ± 1
7,ATTAAAAAAAAAAAAAAAAAACAAAAAAAAAAAAAA [CACACA_negctrl_site1187],9.62
8,AATAATATATTTAGGGGTACATAATAATATATTTTA [XGTACX_site8366],11.6 ± 1.1
9,ATAATTTCAATATTTAATATCATATATATATATTTT [GTGCAC_negctrl_site713],9.56 ± 0.13
10,TTAGTAGTATTATGTAGTACATAATTATCATATCAT [XGTACX_site817],11.6 ± 1.1
11,TACACAGACGGACACACACACACACTAGAAAAAAAA [CACACA_site4435],11.7 ± 1.2
12,ATAAATACATATAAAAGTACACACACACACATATAT [XGTACX_site1744],11.5 ± 0.93
13,ATCATATGTATGGTGGTGCATTATGCATGAATTTTA [GTGCAC_site9798],10.1 ± 0.18
14,TATATATATATGTGTAGTACAACAAATATGAAAAAT [XGTACX_site4059],11.7 ± 0.86
15,AACAGACATAGACACACACACATATATTTATTTATA [CACACA_site7571],10.11 ± 0.085
16,TTACATACATACAAGTGTACGCATATATTAATATTA [XGTACX_site4006],11.8 ± 1
17,TAAAATAAAAATTAAAGTACATATGTATATATATAT [XGTACX_site3984],11.1 ± 0.88
18,GTATATATGTATATGTGTACATATATTTTATAATAT [XGTACX_site5703],11.3 ± 0.79
19,TTTTTTTTTTTTTTGTGTACATATAATGCACATTAT [XGTACX_site6505],11.4 ± 1
20,AATAAAATAATAGGCACACATATATATATATATTAT [CACACA_site273],10.1 ± 0.26
